Most compounds without a hit are left out; they make up all but 9.2% or so of the library.
HTT cytoprotect = cytoprotection in Huntington HTT-Q103 PC12 cell model | 230,000 tested, 0.14% active | AID 1471 | PC12 HTT-Q103 induced, cytoprotection, ATP luminescence, 40 h | Potency, µM (doses to about 56.4 µM), actives largely listed as activators; active means well fitted curve in the direction sought with a large enough effect; inconclusive means small, poorly fitted or top-dose-only effect, or another doubt; inactive means no such curve, though single readings can be large; an effect the other way counts as inactive or inconclusive; further: nearly all actives have a fitted effect of over 45% in size
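PC12 cells stably carrying ecdysone-inducible Htt exon 1 (Q103)–GFP were induced with 100 nM tebufenozide (final) alongside library compounds in a dose series. Cytoprotection was scored as retained ATP by ATPlite luminescence.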
JMJD2E inh = blocks human JMJD2E demethylase activity. B2RXH2. JMJD2E catalytic domain, FDH-coupled NADH fluorescence (FDH is formaldehyde dehydrogenase). Potency, µM (highest dose often 57.1 µM), usual class: inhibitors. 230,000 tested, 1.6% active; further: nearly all actives have a fitted effect of over 50% in size
LMNA splice mod = LMNA splicing modulation; HeLa LMNA splicing GFP/RFP minigene ratio, 48 h; Potency, µM (top dose mostly 46.1 µM), most hits filed as inhibitors; 200,000 tested, 0.01% active; active means well fitted inhibition curve with a large enough effect in the signal ratio, with a control signal flat, not every such curve was filed as active; inconclusive means small, poorly fitted or top-dose-only effect, or effect the other way, or a change in a side signal; the % refers to the signal ratio
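S3 HeLa cells stably expressing lamin A-EGFP splicing minigene plus DsRed2, 600 cells/well, 48 h compound exposure at 37C. Laser-scanning cytometry; analysed as GFP (500-530 nm)/RFP (575-640 nm) total intensity ratio; 0.5% DMSO vehicle.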
HTT aggregate = mutant huntingtin aggregation inhibition. 220,000 tested, 1.1% active. Potency, µM (series often up to 46.1 µM), actives largely listed as inhibitors. PC12 HttQ103-GFP aggregates, Acumen cytometry, 40 h. AID 1688; active means well fitted curve in the direction sought with a large enough effect; inconclusive means small, poorly fitted or top-dose-only effect, or another doubt; inactive means no such curve, though single readings can be large; an effect the other way counts as inactive or inconclusive; further: nearly all actives have a fitted effect of over 60% in size
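Compounds (qHTS titration) were added to PC12 cells expressing an ecdysone-driven HTT exon 1 Q103–GFP fusion after induction with 100 nM tebufenozide. Aggregate formation was measured as GFP objects in cell lysates.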
ALDH1A1 block = ALDH1A1 (human) enzyme inhibition. 220,000 tested, 7.3% active. P00352. AID 1030. Potency, µM (titrated, usually from 75.3 µM), usual class: inhibitors. Purified ALDH1A1, NADH fluorescence, propionaldehyde substrate
HPGD block = inhibitors of human 15-hydroxyprostaglandin dehydrogenase (HPGD); P15428; purified HPGD, NADH fluorescence kinetic, PGE2 substrate; Potency, µM, usual class: inhibitors; 150,000 tested, 4.3% active; AID 894
Target sequence (P15428 whole entry, looked up): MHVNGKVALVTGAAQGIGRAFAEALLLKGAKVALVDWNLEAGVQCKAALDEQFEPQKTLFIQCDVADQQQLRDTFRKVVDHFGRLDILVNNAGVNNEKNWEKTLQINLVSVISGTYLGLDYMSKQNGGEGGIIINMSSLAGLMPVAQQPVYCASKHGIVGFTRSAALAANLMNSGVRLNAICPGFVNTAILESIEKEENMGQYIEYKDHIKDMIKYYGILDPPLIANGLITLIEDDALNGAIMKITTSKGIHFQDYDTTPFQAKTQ
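NADH formation kinetics: reaction with 30 uM PGE2 and 1 mM NAD+ (final), 20 nM enzyme, Tris-HCl pH 8 with Tween 20, after 15 min compound preincubation at room temperature. Fluorescence change, last versus first of five reads.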
Hits are given with their value; n = inactive; u = inconclusive; x = no result given; [ ] = dose if it differs, or a comment. Unless noted, the call rests on the fitted dose curve; in most records, active means well fitted inhibition curve with a large enough effect (not every such curve was filed as active); inconclusive means small, poorly fitted or top-dose-only effect, or another doubt; inactive means no such curve, though single readings can be large or run the other way.

SMILES	HTT cytoprotect	JMJD2E inh	LMNA splice mod	HTT aggregate	ALDH1A1 block	HPGD block
CC(=O)Oc1ccc2cc(-c3ccccc3)c(=O)oc2c1	n[10 µM]	u	x	n[9.22 µM]	x	x
CCN[C@@H]1CN(CCCOC)S(=O)(=O)c2sc(S(N)(=O)=O)cc21	n	n	u	n	n	n
CC(C)(C)CC(C)(C)N=C1NS(=O)(=O)c2cc([N+](=O)[O-])ccc21	n	n	u	n	u	x
COCCn1c(SCC(=O)c2ccccc2)nc2ccccc2c1=O	n[10 µM]	n	n	n[9.22 µM]	18µM	x
Cc1ccccc1-c1ccc2ncnc(N3CCN(C)CC3)c2c1	n	x	u	x	u	x
COc1ccc(N2C=C3C(=O)C(C)(OC(=O)C4CCCC4)C(=O)C=C3C=C2c2ccsc2)cc1 (stereo not drawn)	u	u	n[9.22 µM]	x	u	n
Cc1onc(-c2ccccc2)c1CNS(=O)(=O)c1ccc(F)cc1F	n[10 µM]	n	x	n[9.22 µM]	u	x
O=C(C[n+]1ccccc1)Nc1c(Cl)cc(Cl)cc1Cl	n[10 µM]	n	x	n[9.22 µM]	7.94µM	x
CCC(=O)O[C@]1(C(=O)CCl)[C@@H](C)CC2C3C[C@H](F)C4=CC(=O)C=CC4(C)[C@@]3(F)C(O)CC21C (stereo partly drawn)	n	x	x	n	x	x
CCOC(=O)c1c(C)c(C(=O)NCC2CCCO2)c(C)n1CC (stereo not drawn)	n[1.9 µM]	n	n	n	u	22µM
O=C1/C(=C\c2ccco2)CCC/C1=C\c1ccco1	n[10 µM]	n	n	n	5.62µM	n
NC(=O)[C@@H]1CCCNC1	n[10 µM]	x	x	x	n[13.5 µM]	n
Cc1nc(SCC(=O)N2CCN(c3ccccc3)CC2)c2oc3ccccc3c2n1	n[0.074 µM]	n	u	n	40µM	u
COC(=O)CCCC1=CC2=C(c3ccccc3)C(=O)C(C)(OC(=O)C3CCCC3)C(=O)C2=CO1 (stereo not drawn)	n	n	x	x	n	n
COc1ccc(Oc2nc(-c3ccccc3)ncc2C(=O)O)cc1	x	n	x	n	n	x
COc1ccc(CCNC(=O)c2ccc(CNS(=O)(=O)c3ccc(C(C)(C)C)cc3)cc2)cc1OC	n[10 µM]	n	n	n	u	n
O=C(CSc1cn(Cc2ccccc2)c2ccccc12)NCc1ccc(F)cc1	x	n	n	n	7.94µM	n
NC(=O)OC[C@H](O)COc1ccc(Cl)cc1	n	n	u	n	n	n
COc1ccc(N2CCN(C(=O)CSc3nnc(-c4ccco4)n3C)CC2)cc1	n[10 µM]	n	u	n[9.22 µM]	u	x
Cc1cc2cc(CNC(=O)c3ccc4c(c3)OCO4)ccc2[nH]1	n	u	u	n	35µM	20µM
Cc1cc(C)c(NC(=O)C2CC(=O)N(Cc3ccccc3)C2)c(C)c1 (stereo not drawn)	n	n	n	n	n	x
COCC(=O)c1[nH]c2ccccc2c1C	n[0.074 µM]	n	n	n	7.9µM	n
Cc1ccc2c(c1)N(CC(=O)OCC(=O)NCc1ccccc1)C(=O)CO2	n[10 µM]	n	n	n[9.22 µM]	n	x
O=C(COc1ccccc1F)Nc1ccc2nc(SCc3ccccc3)sc2c1	x	x	n	x	x	x
CCCC(=O)OCCNc1cc(Sc2nc3ccccc3[nH]2)c2nonc2c1[N+](=O)[O-]	n[10 µM]	u	u	u	7.08µM	7.94µM
SMILES	HTT cytoprotect	JMJD2E inh	LMNA splice mod	HTT aggregate	ALDH1A1 block	HPGD block
S=C(NCCC(c1ccccc1)c1ccccc1)Nc1ccccc1Cl	n	n	u	20µM	u	n
COc1ccc2nc(NC(=O)CSc3ccccc3)sc2c1	n	n	u	n[9.22 µM]	28.2µM	n
CC(Nc1nc2ncn(Cc3ccccc3)c2c(=O)[nH]1)C(=O)O (stereo not drawn)	n	n	n	n	n	28µM
CSC1=N/C(=C\c2ccccc2Cl)C(=O)N1N(C)C	n[10 µM]	n	x	n[9.22 µM]	17.8µM	x
Cc1ccc(C)c(S(=O)(=O)N/N=C/c2cccnc2)c1	n[10 µM]	n	n	n	8.9µM	n
Cc1nc2ccccc2c(=O)n1/N=C/c1ccc([N+](=O)[O-])o1	n[10 µM]	n	x	n[9.22 µM]	19µM	x
S=c1nc(C2CCCCC2)[nH][nH]1	n[10 µM]	u	n	n	u	14.1µM
NC(=S)c1cc2cc(Cl)ccc2oc1=O	n[10 µM]	n	x	n[9.22 µM]	x	x

Screening results: PubChem, National Center for Advancing Translational Sciences (NCATS)
